Values joined by “and” are separate entries in the source; they are usually repeats but may differ in a detail not shown here. Equal values may be shown once. Results filed as inconclusive are left out. Active and inactive are the calls of the source. Calls come from the whole dose curve; as a rule, active = well fitted curve in the direction sought with a large enough effect; inconclusive = small, poorly fitted or top-dose-only effect, or another doubt; inactive = no such curve, though single readings can be large; an effect the other way counts as inactive or inconclusive.

Test [1] in a line: qHTS of pediatric cancer cell lines to identify multiple opportunities for drug repurposing: Primary screen for BT-37 cells (AID 1347094). Note: potency is the fitted concentration of half-maximal effect. Put shortly: (§1)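 Cells plated at 500-1,000/well in growth medium, compounds added after 5 h. MIPE tested at 11 points (from 0.78 nM), NPC at 8 points (from 0.59 nM). CellTiter-Glo luminescence after 48 h; concentration-response curves from primary screen.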

Test [2] is described as follows: qHTS of pediatric cancer cell lines to identify multiple opportunities for drug repurposing: Primary screen for NB-EBc1 cells (AID 1347095). Note: potency is the fitted concentration of half-maximal effect. Put shortly:
as §1
(In general: qHTS replaces the single test concentration by a dilution series.)

Test [3] in a line: qHTS of pediatric cancer cell lines to identify multiple opportunities for drug repurposing: Primary screen for Saos-2 cells (AID 1347097). Note: nearly all actives have a fitted effect of over 40% in size. Note: potency is the fitted concentration of half-maximal effect. Put shortly:
as §1

The nature of test [4]: qHTS of pediatric cancer cell lines to identify multiple opportunities for drug repurposing: Primary screen for SK-N-SH cells (AID 1347098).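 Note: DMSO served as neutral control and bortezomib at 2.3 µM as positive control; nearly all actives have a fitted effect of over 65% in size.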 Put shortly: (§2)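 Cells (500-1,000/well) rested 5 h, then received compounds for 48 h; metabolically active cells were measured by CellTiter-Glo luminescence. Final concentrations spanned up to 46 µM (MIPE, 11-point) or 0.59 nM-46 µM (NPC, 8-point) in primary screens, 11-point in follow-ups.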

Test [5] is described as follows: qHTS of pediatric cancer cell lines to identify multiple opportunities for drug repurposing: Primary screen for LAN-5 cells (AID 1347100). Note: potency is the fitted concentration of half-maximal effect. Put shortly:
as §2

Test [6] is described as follows: qHTS of pediatric cancer cell lines to identify multiple opportunities for drug repurposing: Primary screen for BT-12 cells (AID 1347101). Note: nearly all actives have a fitted effect of over 25% in size. The essentials: as §2
Test [7] can be described thus: qHTS of pediatric cancer cell lines to identify multiple opportunities for drug repurposing: Primary screen for Rh18 cells (AID 1347102). Note: nearly all actives have a fitted effect of over 65% in size. Note: potency is the fitted concentration of half-maximal effect. Put shortly: as §2
A short description of test [8]: qHTS of pediatric cancer cell lines to identify multiple opportunities for drug repurposing: Primary screen for OHS-50 cells (AID 1347103). Note: nearly all actives have a fitted effect of over 40% in size. Note: potency is the fitted concentration of half-maximal effect. The essentials:
as §2

The nature of test [9]: qHTS of pediatric cancer cell lines to identify multiple opportunities for drug repurposing: Primary screen for RD cells (AID 1347104). Note: nearly all actives have a fitted effect of over 55% in size. The essentials: as §1
Test [10] can be described thus: qHTS of pediatric cancer cell lines to identify multiple opportunities for drug repurposing: Primary screen for MG 63 (6-TG R) cells (AID 1347105). Note: nearly all actives have a fitted effect of over 50% in size. Note: potency is the fitted concentration of half-maximal effect. Put shortly:
as §1

The nature of test [11]: qHTS of pediatric cancer cell lines to identify multiple opportunities for drug repurposing: Primary screen for control Hh wild type fibroblast cells (AID 1347106).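 Note: series mostly up to about 46 µM; a drop in luminescence marks cytotoxicity and a rise apparent proliferation; nearly all actives have a fitted effect of over 55% in size.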 The essentials:
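Cells (500-1,000/well) in growth media were settled 5 h at 37 degrees C, then given compounds for 48 h. Viability was read as CellTiter-Glo luminescence. Primary runs used MIPE at 11 points (0.78 nM-46 µM) and NPC at 8 points (0.59 nM-46 µM); follow-ups used 11 points.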

Test [12] is described as follows: qHTS of pediatric cancer cell lines to identify multiple opportunities for drug repurposing: Primary screen for Rh30 cells (AID 1347107). Note: series mostly up to about 46 µM; nearly all actives have a fitted effect of over 75% in size. Put shortly:
as §2

Test [13] in a line: qHTS of pediatric cancer cell lines to identify multiple opportunities for drug repurposing: Primary screen for Rh41 cells (AID 1347108).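 Note: series mostly up to about 46 µM; luminescence drop marks cytotoxic hits; nearly all actives have a fitted effect of over 70% in size.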 Put shortly:
as §1

A short description of test [14]: qHTS of pediatric cancer cell lines to identify multiple opportunities for drug repurposing: Primary screen for NB1643 cells (AID 1347099). Note: nearly all actives have a fitted effect of over 50% in size. Note: potency is the fitted concentration of half-maximal effect. Put shortly: as §1
A short description of test [15]: qHTS of pediatric cancer cell lines to identify multiple opportunities for drug repurposing: Primary screen for U-2 OS cells (AID 1347096). Note: nearly all actives have a fitted effect of over 50% in size. The essentials: as §2
Test [16] is described as follows: qHTS of pediatric cancer cell lines to identify multiple opportunities for drug repurposing: Confirmatory screen for NB1643 cells (AID 1347109). Note: potency is the fitted concentration of half-maximal effect; nearly all actives have a fitted effect of over 45% in size. The essentials:
as §2

Test [17] in a line: qHTS of pediatric cancer cell lines to identify multiple opportunities for drug repurposing: Confirmatory screen for A673 cells (AID 1347110).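 Note: potency is the fitted concentration of half-maximal effect; cells exposed to compound for 48 h before the viability read; nearly all actives have a fitted effect of over 65% in size.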 The essentials: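 Forty-eight-hour viability assay. Follow-up compounds ran at 11-point dilutions; positive control bortezomib at 2.3 uM final, neutral control DMSO.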
Test [18] in a line: qHTS of pediatric cancer cell lines to identify multiple opportunities for drug repurposing: Confirmatory screen for SK-N-MC cells (AID 1347111).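 Note: potency is the fitted concentration of half-maximal effect; cells exposed to compound for 48 h before the readout; nearly all actives have a fitted effect of over 70% in size.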 The essentials: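 Seed 500-1,000 cells/well; rest 5 h at 37 degrees C. Pin-transfer compounds, 11-point titration. Incubate 48 h. Add CellTiter-Glo, 15 min RT, read luminescence.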
The nature of test [19]: qHTS of pediatric cancer cell lines to identify multiple opportunities for drug repurposing: Confirmatory screen for LAN-5 cells (AID 1347113). Note: potency is the fitted concentration of half-maximal effect; nearly all actives have a fitted effect of over 65% in size. The essentials: as §2

Consider `Cc1cccc(C)c1NC1=NCCCS1`, for which the Potency entry in test [1], in [2], in [3], in [4], in test [5] and in [6] was “inactive” each time. The Potency result in test [7], in test [8], in test [9], in test [10], in [11] and in test [12] was “inactive” in each case. In addition, the Potency result in test [13] was “inactive”.
`CC(=O)Nc1cc([As](=O)(O)O)ccc1O`: the Potency result in [1], in [2], in [3], in test [4], in test [14] and in [5] was “inactive” throughout. Further, the Potency result in [6], in [7], in test [8], in test [9], in test [10] and in [11] was “inactive” in each case. The Potency entry in test [12] and in [13] was “inactive” each time.
As for `O=c1oc2ccccc2c(O)c1C(CC(O)c1ccc(-c2ccc(Br)cc2)cc1)c1ccccc1` (stereo unspecified), the Potency entry in test [1], in test [2], in [3], in [4], in test [14] and in test [5] was “inactive” in each case. Besides, the Potency entry in test [6], in test [7], in test [8], in [9], in test [10] and in test [11] was “inactive” throughout. The Potency entry in [12] and in test [13] was “inactive” in each case.
For the molecule `C[C@]12CC[C@H]3[C@@H](CCC4=CC(=O)CC[C@@H]43)[C@@H]1CC[C@@H]2OC(=O)CCc1ccccc1`, the Potency result in [1], in test [2], in test [15], in [4], in [14] and in test [5] was “inactive” in each case. The Potency entry in [6], in test [7], in test [8], in [9], in test [10] and in [11] was “inactive” each time. In addition, the Potency result in test [12] and in test [13] was “inactive” each time.
Regarding `CC(C)=CCOc1c2occc2cc2ccc(=O)oc12`, the Potency entry in [1], in test [2], in test [15], in [4], in [14] and in test [5] was “inactive” each time. Moreover, the Potency entry in test [7], in test [9], in test [10], in [11], in test [12] and in test [13] was “inactive” throughout.
On to `NCC1(CC(=O)O)CCCCC1`, for which the Potency entry in test [1], in test [2], in test [3], in [4], in test [14] and in test [5] was “inactive” each time. Also, the Potency entry in [6], in test [7], in [8], in test [9], in test [11] and in test [12] was “inactive” throughout. In test [13], the Potency entry was “inactive”.
Take `CCCC1CCCCN1` (stereo unspecified): the Potency result in test [1], in test [2], in test [3], in test [4], in [14] and in [5] was “inactive” throughout. In addition, the Potency result in test [6], in test [7], in test [8], in test [9], in [10] and in [11] was “inactive” in each case. Further, the Potency entry in test [12] and in test [13] was “inactive” each time.
Regarding `CC1OC(C)OC(C)O1` (stereo unspecified), the Potency entry in test [1], in [2], in [3], in test [4], in test [14] and in [5] was “inactive” in each case. For the same molecule, the Potency entry in test [6], in [7], in [9], in test [11], in test [12] and in [13] was “inactive” throughout.
For `N[C@@H](Cc1ccc(N(CCCl)CCCl)cc1)C(=O)O`, the Potency in [1] is 15.5 µM (active) and 15.3 µM (active); in test [2] it was 3.76 µM (active) and 235 nM (active); in [3] it was 26.6 µM (active) and 16.6 µM (active); in test [14], 9.44 µM (active) and 16.6 µM (active); in test [5], 5.96 µM (active) and 3.72 µM (active); in test [7], 21.1 µM (active). The Potency was 9.78 µM (active) and 3.85 µM (active) in test [8]; 16.8 µM (active) and 18.7 µM (active) in test [10]; 6.57 µM (active) in [16]; 16.5 µM (active) in [17]; 2.61 µM (active) in test [18]; 5.22 µM (active) in test [19]. In addition, the Potency result in test [9], in test [11] and in test [12] was “inactive” throughout.

Source of the values: PubChem BioAssay (NCATS).
